This is an account of results in PubChem BioAssay AID651602 (The Scripps Research Institute Molecular Screening Center, 2012).

“And” between values parts separate entries of the source, which are not always exact repeats. Equal values may be shown once. In all, about 360,000 compounds went through this assay and about 950 (0.26%) were called active. The entries come from a sample that favours actives as a whole. Unmarked numbers belong to inactive results. Rule as the data show it: active = inhibition above about 11%; inactive = the rest.

This test is described as follows: reduced absorbance of E. coli cultures with phage – HTS, RecBCD inhibitor project, primary screen (AID 651602). The note with it: growth absorbance, at 11.9 µM, stronger effect = higher value.
On to `COC(=O)c1cc2c(c3c4ccccc4n(S(=O)(=O)c4cccc(C)c4)c13)C(=O)N(Cc1ccccc1)C2`, for which the inhibition (as a rule, the drop in the measured response relative to a control, in per cent) is 5.66%.
The value for `CC(C)Oc1ccc(/C=N/NC(=O)c2nnn(-c3nonc3N)c2CN(C)C2CCCCC2)cc1` was 2.44%; that for `CN(O)C(=S)c1ccccc1` was 28.3% (active).
As to `CC(=O)N1C[C@@H](CO)[C@@H](N(C)C(=O)C(C)(C)C)C[C@H]1c1ccccc1Br`, the inhibition is 2.5%.
`O=C(C(=O)N1CCC(CNS(=O)(=O)Cc2ccccc2)CC1)c1cc2ccccc2o1`: the inhibition is 1.63%.
For the compound `CC(=O)NC(c1cccs1)c1cc(Br)c2cccnc2c1O` (centres undefined), the inhibition is 18.8% (active).
As for `O=C(COc1ccc(F)cc1Br)NCC1COc2ccccc2O1` (centres undefined), the figure is 1.96%; as for `Cc1c(C=O)c2ccccc2n1CC(=O)O`, 0.31%; as for `CC(C)C[C@H](NC(=O)CC1CCCC1)C(=O)N1CCC[C@H]1C(=O)NCc1ccccc1`, -1.58%.
In the case of `CC1=C(C/C=C(\C)CCCC(C)CCCC(C)CCCC(C)C)C(=O)c2ccccc2C1=O` (centres undefined), the inhibition was 99.2% (active).
Consider `Cc1cccc(NC(=O)c2ccc([N+](=O)[O-])o2)c1`, for which the inhibition was 14.2% (active).
As for `O=C(Nc1c(Cl)c(C2CC2)nn1-c1ccccc1)C(Cl)(Cl)Cl`, the figure is 1.86%; as for `C=CCN=C1NC(c2ccccc2)C(C(=O)OC)=C(C)N1Cc1ccc(C(F)(F)F)cc1` (centres undefined), 3.49%.
On to `COc1ccc(OC)c(NC(=O)CCN2CCC(C)CC2)c1`, for which the inhibition was -0.47%.
In the case of `COc1ccc(SSc2ccc(OC)cc2C(=O)O)c(C(=O)O)c1`, the inhibition was 3.45%.
On to `C=CC1=C(C(=O)O)N2C(=O)[C@@H](NC(=O)/C(=N\OCC(=O)O)c3csc(N)n3)[C@H]2SC1`, for which the inhibition is 99.8% (active).
`O/N=C1\CC2(Cc3nonc31)OCCO2`: the inhibition was 0.95%.
As for `Cc1cc(N2CCN(C(=O)OC(C)(C)C)C[C@H]2C)ccc1N1CCN(Cc2ccccc2)[C@H](C)C1`, the inhibition is 7.28%.
With `Cc1cccc(NS(=O)(=O)c2cccc(C(=O)NNC(=O)c3ccccc3O)c2)c1`, the inhibition was 5.15%.
As for `OC(c1ccccc1)(c1ccccc1)C1CCN(CCCOc2ccc(-c3ccsc3)cc2)CC1`, the figure is -2.69%; as for `COC(=O)[C@H](CC(C)C)NS(=O)(=O)c1c(F)cccc1F`, 4.61%.
Consider `CCCN1C(=O)c2[nH]nc(-c3ccccc3)c2C1c1ccccc1` (centres undefined), for which the inhibition was 1.78%.
For the compound `ON=C1/C(=N\O)CC2(C/C1=N/O)OCCO2`, the inhibition was 13.7% (active).
In the case of `CCOc1ccccc1C(=O)N1CCC[C@@H]1C(=O)N1CCC[C@H]1C(=O)NCc1ccccc1`, the inhibition was 2.4%.
As for `OC(c1ccc(Cl)cc1)c1ncc(-c2ccc(Cl)cc2)[nH]1` (centres undefined), the figure is 7.68%; as for `COC(=O)[C@]12C[C@H](CC(=O)NCc3ccccc3)C(=O)N(CCC3=CCCCC3)C1=C[C@H](C(C)(C)C)O[C@@H]2C`, 1.16%.
As to `COc1cccc(CC(=O)N2CCN(C(=O)C(=O)c3cccc(C(F)(F)F)c3)CC2)c1`, the inhibition is 0.39%.
The value for `COc1cccc(CNC(=O)[C@H]2CCCN2C(=O)[C@H]2CCCN2C(=O)c2cc(F)cc(F)c2)c1` was 0.85%; that for `Cc1ccc(/C=N/NC(=O)C2=NNC(c3ccccc3)(c3ccccc3)C2)c(O)c1` was 16.3% (active); that for `CC(C)(C)C(c1nc2ccccc2[nH]1)n1c(Cc2csc3ccccc23)nc2ccccc21` (centres undefined) was -0.16%.
`CCOC(=O)c1ccc(NC(=O)CS(=O)(=O)c2cn(CC)c3ccccc23)cc1`: the inhibition is 0.46%.
`COC(=O)[C@]12C[C@H](CC(=O)NCCc3ccccc3OC)C(=O)N(Cc3ccccc3)C1=C[C@H](C(C)C)O[C@@H]2C1CC1`: the inhibition is 1.94%.
Take `NC1=NC(=O)C(Cc2cccc(Cl)c2Cl)S1` (centres undefined): the inhibition was 14.8% (active).
Consider `CC(NC(=S)Nc1ccccc1)C1COc2ccccc2O1` (centres undefined), for which the inhibition is 4.25%.
`CC(c1cccnc1)N(CCN(C)C)C(=O)Nc1ccc(Cl)c(Cl)c1` (centres undefined): the inhibition was 1.6%.
The value for `COc1cccc(NC(=O)N(C)C[C@@H]2OCc3cn(nn3)CCCC(=O)N([C@@H](C)CO)C[C@H]2C)c1` was 1.68%; that for `CN(C)Cc1c(C(=O)N/N=C/c2ccccc2OCc2ccc(F)cc2)nnn1-c1nonc1N` was -5.79%.
As for `O=C(/C=C/c1ccc(F)cc1)NC(=S)NNC(=O)c1cccnc1`, the figure is -5.76%; as for `COC(=O)c1c(-c2ccc(OC)cc2)c2c(c3c4ccccc4n(S(=O)(=O)c4ccc(C)cc4)c13)C(=O)N(C)C2`, 1.94%; as for `CCCCNc1cccc2c1S(=O)(=O)N[C@@H](C)CO2`, 2%.
Turning to `O=C(c1ccccn1)c1ncc(C(F)(F)F)cc1Cl`, the inhibition is 2.12%.
The value for `O=C(C(=O)N1CCC(CNC(=O)c2cccnc2Cl)CC1)c1cccs1` was 2.71%.
With `C=CCn1c(SCC(=O)Nc2ccc(NC(C)=O)cc2)nc2sc(C)c(C)c2c1=O`, the inhibition was 5%.
In the case of `S=C(NCC1COc2ccccc2O1)Nc1ccc(Br)cc1` (centres undefined), the inhibition was 11.1% (active).
Take `CCOC(=O)C1=C(C(=O)OCC)C2N(Cc3ccc(C#N)cc3)c3ccccc3[C@@]23C[C@@H](C(=O)OC)N(S(=O)(=O)c2ccc(F)cc2)C3=N1` (some centres undefined): the inhibition is 2.71%.
Regarding `CO/N=C(\C(=O)N[C@@H]1C(=O)N2C(C(=O)O)=C(COC(C)=O)CS[C@H]12)c1csc(N)n1` (stereo in doubt), the inhibition was 101% (active) and 100% (active) and 99.7% (active).
Regarding `CN(C)[C@@H]1C(=O)C(C(N)=O)=C(O)[C@@]2(O)C(=O)C3=C(O)c4c(O)ccc(Cl)c4[C@@H](O)[C@H]3C[C@@H]12`, the inhibition was 102% (active).
As for `CC(=O)NN1C(=O)c2ccccc2NC1c1ccccc1` (centres undefined), the figure is -1.19%; as for `CCCCCCCCN1C(=O)[C@@H](CC(=O)NCCCC)C[C@@]2(C(=O)OC)C1=C[C@H](C(C)(C)C)O[C@@H]2C`, 3.8%; as for `Cc1noc(C)c1NC(=O)Nc1ccc2c(c1)C(=O)N([C@H](C)CO)C[C@H](C)[C@H](CN(C)Cc1ccncc1)OCCCC[C@@H](C)O2`, 2.8%.
`COC(=O)[C@]1(Cc2ccccc2)NC=C(C(=O)c2ccccc2)[C@@H]1c1cccc(OC)c1`: the inhibition was 0.08%.
In the case of `O=C(NNC(=O)c1ccccc1O)c1ccccc1O`, the inhibition was 30% (active).
For `CCOc1ccc(C(CCc2ccccc2)NC(=O)c2ccc(OC)c(OC)c2)cc1OCC` (centres undefined), the inhibition was -0.08%.
For `O=C(NCc1ccccc1)[C@@H]1CCCN1C(=O)[C@H]1CCCN1C(=O)c1cccc(Cl)c1`, the inhibition is 1.16%.
The value for `CCOC(=O)C1=C(CSc2nnnn2C)N(C)C(=O)NC1c1ccccc1` (centres undefined) was 3.2%; that for `COCc1[nH]nc2c1C(c1ccccc1)N(c1ccccc1)C2=O` (centres undefined) was 1.43%.
For `COc1ccccc1-c1ccc([C@@H]2C[C@H]3[C@H](CON3C)CN2S(=O)(=O)c2cc(Cl)cc(Cl)c2)cc1`, the inhibition was 3.4%.
On to `O=C(CC(O)(C(F)(F)F)C(F)(F)F)Nc1ccc(Cl)c(Cl)c1`, for which the inhibition was 15.6% (active).
Consider `C[C@H](O)[C@@H]1C(=O)N2CCc3c([nH]c4c(-c5ccc6c(c5)OCO6)cccc34)[C@@H]2C[C@@H]1N(C)C(=O)c1ccco1`, for which the inhibition was 4.12%.
With `CCCCC(=O)NC(c1ccc(OC)c(OC)c1)c1ccc2cccnc2c1O` (centres undefined), the inhibition was 21.1% (active).
As to `C[C@H]1[C@H](c2ccccc2)Oc2cc(Br)ccc2S(=O)(=O)N1Cc1cccc(F)c1`, the inhibition is 1.98%.
As to `CCOC(=O)Cn1c2c(n(-c3ccc(F)cc3)c1=O)C=C(c1ccccc1)[C@@H](C)C(C(=O)N(C)C1CCCCC1)=C2`, the inhibition was 3.33%.
As for `Nc1ncnc2c1ncn2C1OC(CO)CC1O` (centres undefined), the inhibition is 3.4%.
As to `C=CC1=CCN(S(=O)(=O)C(C)(C)C)[C@@H]1CCO`, the inhibition was 1.03%.
The value for `Nc1nc2c(ncn2[C@@H]2O[C@H](C(=O)N[C@H](Cc3ccccc3)C(=O)NCC3CCCCC3)[C@@H](O)[C@H]2O)c(=O)[nH]1` was 0.31%; that for `CCOC(=O)C1CSCCS(=O)(=O)N1Cc1ccc(Cl)cc1` (centres undefined) was 0.55%.
As for `Cc1ccc(C)c(CN2CCC(CNC(=O)C3CCCN(c4ncnc5c4nc4n5CCCCC4)C3)CC2)c1` (centres undefined), the figure is 3.47%; as for `CCc1c(-c2ccccc2OC)ncn1CCc1ccccc1OC`, 0.54%; as for `COC(=O)N1Cc2ccnnc2CC1c1ccccc1Br` (centres undefined), 3.01%.
With `CC(C)(C)n1nc(C2CC2)c(Br)c1NC(=O)c1ccccc1F`, the inhibition is 3.69%.
`CN(C)C(=O)N1CCN(C(=O)[C@@H](Cc2ccccc2)NC(=O)[C@H]2O[C@@H](n3ccc(N)nc3=O)[C@H](O)[C@@H]2O)CC1`: the inhibition is 1.56%.
Regarding `CN1CCCc2nc(-c3ccccc3)ccc21`, the inhibition was 2.87%.
The value for `C=CCNC(=O)CSc1nc2sc(C)c(C)c2c(=O)[nH]1` was 97.6% (active); that for `CCCOc1ccc(Cl)cc1Nc1nc(NCCO)nc(N2CCCC2)n1` was 0.63%; that for `COc1ccc(N(CC(=O)NC2CCCCC2)S(=O)(=O)c2c(C)[nH]c(=O)[nH]c2=O)cc1` was -1.14%.
The value for `CCOc1ccc(C(CC(=O)O)n2cnnn2)cc1OC` (centres undefined) was 3.64%; that for `Cc1ccc2nc(CN(C)C(=O)[C@@H](Cc3ccccc3)NC(=O)[C@H]3O[C@@H](n4ccc(=O)[nH]c4=O)[C@H](O)[C@@H]3O)[nH]c2c1` was 2.03%.
Take `Cc1cn(C2C=CC(CO)O2)c(=O)[nH]c1=O` (centres undefined): the inhibition is 19.9% (active).
As for `O=S1(=O)c2c(cccc2N2CCCC2)O[C@H](COCc2ccccc2)CN1C1CC1`, the figure is 2.78%.
